Data from PubChem BioAssay.
Activity calls are given as the source filed them.

What was measured:
[1] = system: Plasmodium falciparum Sir2 (PF13_0152, Sir2A); assay: pfSir2 binders on small-molecule microarrays, primary screen, biochemical, small-molecule microarray, 635 nm fluorescence (AID 1098); details: small-molecule microarray binding, fluorescence 635 nm; higher = more signal;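 further: score merges spot fluorescence intensity with its signal-to-noise ratio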
[2] = small-molecule microarray binders of probe aDKK1, primary screen, biochemical, biotinylated probe, 635/667 nm fluorescence (AID 1099); details: higher = more signal;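 further: score merges 667nm spot fluorescence with signal to noise across triplicate slides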
[3] = small-molecule microarray binders of probe aCHRDL2, primary screen, biochemical, biotinylated probe, 635/667 nm fluorescence (AID 1100); details: higher = more signal
[4] = splicing luciferase reporter signal modulators, primary screen, spliceosome inhibition project, cell-based, HEK293, splice +/- reporter (AID 1101); details: luminescence, 24 h, higher = more signal, called active from +8 up or from −8 down;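 further: HEK293 cells carrying a splicing-competent luciferase reporter gene; test concentration not given here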
[5] = target: Fibroblast growth factor 10 (Homo sapiens) (UniProt O15520); assay: FGF10 binders on small-molecule microarrays, primary screen, biochemical, small-molecule microarray, 635 nm fluorescence (AID 1102); details: FGF10 binding, fluorescence 635 nm, higher = more signal
[6] = system: glycogen synthase kinase-3 (GSK3A per assay name; protocol says GSK3B); assay: GSK3 binders on small-molecule microarrays, primary screen, biochemical, small-molecule microarray, 635 nm fluorescence, GSK3A (AID 1103); details: small-molecule microarray binding, fluorescence 635 nm; higher = more signal; further: the record names both GSK3A and GSK3B
[7] = target: Epidermal growth factor receptor (Homo sapiens) (UniProt P00533); assay: EGFR binders on small-molecule microarrays, primary screen, biochemical, small-molecule microarray, 635 nm fluorescence (AID 1104); details: EGFR binding, higher = more signal;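 further: score merges 667 nm emission intensity with spot signal to noise over triplicate slides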
[8] = target: Follistatin-related protein 3 (Homo sapiens) (UniProt O95633); assay: FSTL3 binders on small-molecule microarrays, primary screen, biochemical, small-molecule microarray, 635 nm fluorescence (AID 1105); details: FSTL3 binding, higher = more signal;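 further: score merges emission near 667 nm and signal to noise per printed spot across three slides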
[9] = target: Dickkopf-related protein 1 (Homo sapiens) (UniProt O94907); assay: DKK1 binders on small-molecule microarrays, primary screen, biochemical, small-molecule microarray, 635 nm fluorescence scan (AID 1106); details: DKK1 binding, higher = more signal;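 further: score merges emission near 667 nm with signal to noise over three replicate slides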
[10] = system: Inhibin beta A chain (activin A); assay: INHBA (activin A) binders on microarrays, primary screen, biochemical, small-molecule microarray, 635 nm fluorescence scan (AID 1107); details: small-molecule microarray binding, higher = more signal;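 further: mouse activin A protein probed at 4.33 µg/mL on printed slides; score merges bound-protein fluorescence near 667 nm with spot signal-to-noise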
[11] = system: Human papillomavirus type 1a protein E7 (residues 44-93); assay: HPV1a E7 fragment binders on microarrays, primary screen, biochemical, small-molecule microarray, residues 44-93, 635 nm fluorescence (AID 1108); details: small-molecule microarray binding, fluorescence 635 nm; higher = more signal;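 further: E7 fragment applied at 1 µg/mL in TBST for 1 h at 4 C; score combines spot fluorescence with its signal to noise ratio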
[12] = modulators of HCV replicon luciferase signal, primary screen, HCV replication inhibitor project, Huh7 cells, luciferase reporter (AID 1109); details: 48 h, higher = more signal;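 further: huh7 hepatoma cells harbouring a luciferase neomycin HCV replicon reporter; luciferase luminescence as measure of HCV replicon replication; test concentration not given here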
[13] = target: Left-right determination factor 2 (Homo sapiens) (UniProt O00292); assay: LEFTY2 binders on small-molecule microarrays, primary screen, biochemical, small-molecule microarray, 635 nm fluorescence scan (AID 1110); details: LEFTY2 binding, higher = more signal
[14] = target: Calmodulin-1 (Homo sapiens) (UniProt P0DP23); assay: CALM1 binders on microarrays, EGTA buffer, profiling panel, biochemical, small-molecule microarray, Cy5-labelled CALM1 (AID 1111); details: Cy5-CALM1 binding fluorescence, higher = more signal;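 further: labelled calmodulin applied in Tris saline Tween buffer holding calcium plus EGTA and DTT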
[15] = target: Calmodulin-1 (Homo sapiens) (UniProt P0DP23); assay: calcium-bound CALM1 binders on microarrays, profiling panel, artefact control for SMM control-protein annotation, biochemical, small-molecule microarray, Cy5-labelled CALM1, plus calcium (AID 1112); details: Cy5-CALM1 binding fluorescence, higher = more signal;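 further: score merges spot fluorescence with signal to noise from triplicate slides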
[16] = small-molecule microarray binders of probe aWnt5a, primary screen, biochemical, biotinylated probe, 635/667 nm fluorescence (AID 1113); details: higher = more signal;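 further: score merges 667 nm fluorescence intensity with signal-to-noise per printed feature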
[17] = small-molecule microarray binders of probe aShh, primary screen, biochemical, biotinylated probe, 635/667 nm fluorescence (AID 1114); details: higher = more signal;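 further: probe is biotin-labelled aShh protein from a stem cell growth factor screen; measures binding of labelled protein to compounds printed on the slide; score merges feature fluorescence at 667 nm with signal-to-noise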
[18] = small-molecule microarray binders of probe aNog, primary screen, biochemical, biotinylated probe, 635/667 nm fluorescence (AID 1115); details: higher = more signal;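 further: probe is biotinylated aNog protein used at 0.15 µg/mL for 1 h at 4 C; z-score combines 667 nm fluorescence of each spot with its signal to noise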
[19] = target: Torsin-1A-interacting protein 1 (Homo sapiens) (UniProt Q5JTV8); assay: LAP1 binders from COS7 cell lysate, primary screen, small-molecule microarray, 635/667 nm fluorescence (AID 1116); details: COS7-hLAP1 lysate binding, 635 nm fluorescence, higher = more signal
[20] = target: Alpha-bungarotoxin (Bungarus multicinctus) (UniProt P60615); assay: alpha-bungarotoxin binders on microarray, profiling panel, artefact control for SMM control protein annotation, biochemical, small-molecule microarray, Alexa647 label, 635/667 nm fluorescence (AID 1117); details: alpha-BTX-A647 binding fluorescence, higher = more signal
Alpha-bungarotoxin (Bungarus multicinctus), sequence (P60615 whole entry, looked up): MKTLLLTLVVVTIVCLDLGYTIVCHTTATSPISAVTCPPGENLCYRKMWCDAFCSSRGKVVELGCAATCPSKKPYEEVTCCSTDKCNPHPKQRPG

Left-right determination factor 2 (Homo sapiens), sequence (O00292 whole entry, looked up): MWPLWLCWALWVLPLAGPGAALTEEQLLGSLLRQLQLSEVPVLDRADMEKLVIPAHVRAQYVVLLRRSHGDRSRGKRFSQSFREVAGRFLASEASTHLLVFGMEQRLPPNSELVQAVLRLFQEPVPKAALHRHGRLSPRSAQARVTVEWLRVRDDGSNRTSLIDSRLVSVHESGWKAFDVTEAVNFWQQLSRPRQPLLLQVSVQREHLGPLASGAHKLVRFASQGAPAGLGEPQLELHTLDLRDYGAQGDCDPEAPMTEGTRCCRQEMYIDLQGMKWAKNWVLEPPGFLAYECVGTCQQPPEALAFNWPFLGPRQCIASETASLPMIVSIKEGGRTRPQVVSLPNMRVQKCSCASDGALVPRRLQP
Follistatin-related protein 3 (Homo sapiens), sequence (O95633 whole entry, looked up): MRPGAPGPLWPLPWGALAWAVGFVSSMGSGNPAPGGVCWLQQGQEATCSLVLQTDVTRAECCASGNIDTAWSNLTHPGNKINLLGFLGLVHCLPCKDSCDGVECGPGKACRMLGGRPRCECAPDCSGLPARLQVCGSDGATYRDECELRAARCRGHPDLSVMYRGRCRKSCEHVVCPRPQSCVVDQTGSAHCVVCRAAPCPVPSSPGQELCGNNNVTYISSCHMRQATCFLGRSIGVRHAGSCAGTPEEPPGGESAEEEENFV
Fibroblast growth factor 10 (Homo sapiens), sequence (O15520 whole entry, looked up): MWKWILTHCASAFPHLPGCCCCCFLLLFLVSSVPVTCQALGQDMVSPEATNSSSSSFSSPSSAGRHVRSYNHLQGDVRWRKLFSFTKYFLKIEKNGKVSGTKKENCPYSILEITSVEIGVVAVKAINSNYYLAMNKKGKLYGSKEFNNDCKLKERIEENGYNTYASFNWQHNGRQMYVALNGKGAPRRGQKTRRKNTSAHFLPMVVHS
Dickkopf-related protein 1 (Homo sapiens), sequence (O94907 whole entry, looked up): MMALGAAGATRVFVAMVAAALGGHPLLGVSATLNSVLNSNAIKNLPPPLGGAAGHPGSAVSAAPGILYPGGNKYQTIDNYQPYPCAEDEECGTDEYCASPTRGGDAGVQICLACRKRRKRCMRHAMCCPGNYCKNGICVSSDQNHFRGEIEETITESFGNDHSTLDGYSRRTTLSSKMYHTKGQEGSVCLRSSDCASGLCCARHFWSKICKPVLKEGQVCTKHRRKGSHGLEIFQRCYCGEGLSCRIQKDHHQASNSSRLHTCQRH
Torsin-1A-interacting protein 1 (Homo sapiens), sequence (Q5JTV8 whole entry, looked up): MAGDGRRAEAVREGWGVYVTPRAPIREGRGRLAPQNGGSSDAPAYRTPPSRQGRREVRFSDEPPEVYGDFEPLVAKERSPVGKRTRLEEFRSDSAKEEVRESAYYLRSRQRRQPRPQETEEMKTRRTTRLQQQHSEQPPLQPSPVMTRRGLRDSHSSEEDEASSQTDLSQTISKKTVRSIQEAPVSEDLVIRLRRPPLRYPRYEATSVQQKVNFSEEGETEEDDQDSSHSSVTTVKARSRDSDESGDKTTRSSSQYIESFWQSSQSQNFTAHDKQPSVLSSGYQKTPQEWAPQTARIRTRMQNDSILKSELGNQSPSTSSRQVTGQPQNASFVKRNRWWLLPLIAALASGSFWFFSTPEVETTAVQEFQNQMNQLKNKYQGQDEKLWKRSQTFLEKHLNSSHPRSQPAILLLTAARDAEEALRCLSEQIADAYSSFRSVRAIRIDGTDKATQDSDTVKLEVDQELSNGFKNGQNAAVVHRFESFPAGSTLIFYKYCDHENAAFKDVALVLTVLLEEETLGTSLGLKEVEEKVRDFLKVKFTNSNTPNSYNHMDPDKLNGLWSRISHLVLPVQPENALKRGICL
Epidermal growth factor receptor (Homo sapiens), sequence (P00533 whole entry, looked up): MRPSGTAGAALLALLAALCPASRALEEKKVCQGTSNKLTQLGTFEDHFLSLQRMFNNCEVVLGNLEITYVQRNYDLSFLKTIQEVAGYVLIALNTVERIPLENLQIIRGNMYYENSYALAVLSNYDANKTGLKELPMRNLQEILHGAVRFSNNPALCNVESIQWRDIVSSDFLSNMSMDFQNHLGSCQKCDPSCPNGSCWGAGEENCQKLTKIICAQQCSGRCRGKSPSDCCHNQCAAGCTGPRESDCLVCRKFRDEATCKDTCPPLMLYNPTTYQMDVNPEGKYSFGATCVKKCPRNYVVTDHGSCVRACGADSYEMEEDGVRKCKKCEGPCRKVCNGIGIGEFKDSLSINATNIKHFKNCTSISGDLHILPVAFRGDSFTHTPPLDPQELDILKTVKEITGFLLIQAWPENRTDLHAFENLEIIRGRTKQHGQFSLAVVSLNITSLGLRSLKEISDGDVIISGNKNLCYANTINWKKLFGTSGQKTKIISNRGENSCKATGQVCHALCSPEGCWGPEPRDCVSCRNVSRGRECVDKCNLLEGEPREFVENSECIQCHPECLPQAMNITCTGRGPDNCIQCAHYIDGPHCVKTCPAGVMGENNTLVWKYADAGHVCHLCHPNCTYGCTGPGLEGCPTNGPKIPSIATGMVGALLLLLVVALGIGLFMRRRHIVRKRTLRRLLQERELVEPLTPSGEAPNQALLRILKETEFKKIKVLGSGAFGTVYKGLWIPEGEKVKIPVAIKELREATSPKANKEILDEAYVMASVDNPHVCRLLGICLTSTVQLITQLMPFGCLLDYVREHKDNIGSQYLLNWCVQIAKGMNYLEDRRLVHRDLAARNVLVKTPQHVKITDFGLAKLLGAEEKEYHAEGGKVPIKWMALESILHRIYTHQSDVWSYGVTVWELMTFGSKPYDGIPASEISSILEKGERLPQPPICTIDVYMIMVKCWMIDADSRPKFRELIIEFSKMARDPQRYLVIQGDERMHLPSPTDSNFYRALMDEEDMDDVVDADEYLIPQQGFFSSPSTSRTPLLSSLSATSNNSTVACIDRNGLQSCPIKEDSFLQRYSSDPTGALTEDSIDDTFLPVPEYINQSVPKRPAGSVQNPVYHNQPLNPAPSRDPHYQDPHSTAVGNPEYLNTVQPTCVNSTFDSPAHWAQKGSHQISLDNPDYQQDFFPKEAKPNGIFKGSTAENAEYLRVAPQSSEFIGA

Row | SMILES | composite z-score [1] | composite z-score [2] | composite z-score [3] | z-score [4] | composite z-score [5] | composite z-score [6] | composite z-score [7] | composite z-score [8] | composite z-score [9] | composite z-score [10] | composite z-score [11] | z-score [12] | composite z-score [13] | composite z-score [14] | composite z-score [15] | composite z-score [16] | composite z-score [17] | composite z-score [18] | composite z-score [19] | composite z-score [20]
1 | C=CCC(OC(C)=O)[C@@H]1[C@@H](N(Cc2ccc(-c3cccc(C(F)(F)F)c3)o2)C(=O)Cc2ccc(F)cc2)c2cc(OCCCO)ccc2N1C(=O)Cc1ccc2ccccc2c1 (stereo not given in full) | -0.595 | -0.341 | 0.228 | 0.705 (inactive) | -0.195 | -1.79 | -0.676 | -0.511 | -0.286 | 1.12 | -0.97 | 0.022 | -0.511 | -0.599 | 0.218 | -0.0684 | 0.0684 | -0.352 | -0.016 | -0.772
2 | C[C@@H]1ON(c2ccccc2)[C@H](c2ccccc2)[C@H]1C(=O)O | -0.344 | -0.158 | -0.269 | 0.221 (inactive) | 0.777 | 0.362 | -0.436 | -0.213 | 0.796 | -0.367 | -0.429 | 0.387 | 0.25 | 0.0717 | -0.124 | 0.0377 | -0.2 | 0.618 | 0.109 | 0.167
3 | C[C@]1(C(=O)O)c2ccccc2C(=O)N(Cc2cc(F)cc(C(F)(F)F)c2)[C@H]1c1ccc(CO)cc1 | 1.64 | -0.0944 | 0.249 | 0.395 (inactive) | 0.139 | -0.429 | 0.213 | 0.0304 | -0.336 | 0.561 | 0.156 | 0.475 | 0.324 | -0.16 | -0.348 | 0.0044 | -0.0035 | -0.0446 | -0.0131 | -0.408
4 | [N-]=[N+]=Nc1ccccc1[C@@H]1OC(c2ccc(OCCCO)cc2)=N[C@]1(Cc1ccccc1)C(=O)NCCN1CCOCC1 | 0.669 | 0.652 | 0.825 | -0.299 (inactive) | 1.1 | 0.774 | -0.04 | 0.952 | -0.326 | 0.33 | 1.5 | -2.41 | -0.429 | -0.0408 | 0.741 | 0.0044 | 0.185 | 0.996 | 1.52 | 1.23
5 | COCCOC(=O)N1C(=O)[C@@]2(c3cc(C#CCCO)ccc31)[C@H](c1ccc(OCCO)cc1)N1[C@H](c3ccccc3)[C@H](c3ccccc3)OC(=O)[C@H]1[C@@H]2C(=O)N1CCCCCCC1 | 1.23 | 2.43 | 1.51 | 0.458 (inactive) | 1.25 | 1.32 | 1.32 | 1.54 | 1.85 | 1.73 | 0.371 | -0.882 | 1.39 | 1.99 | 0.953 | 0.779 | 0.599 | 0.952 | 3.39 | 2.3
6 | C=CCOC(=O)[C@H]1[C@@H]2C(=O)O[C@@H](c3ccccc3)[C@@H](c3ccccc3)N2[C@@H](c2ccc(OCCOC(=O)[C@@H]3C[C@@H]4C(=O)N[C@@H](CCCC[N+](C)(C)C)C(=O)N4[C@@H]3c3ccc(O)cc3)cc2)[C@]12C(=O)Nc1ccc(I)cc12 | 1.1 | 0.031 | -0.211 | -0.21 (inactive) | 1.2 | 1.24 | 0.934 | 1.21 | 1.07 | 0.723 | 1.41 | -2.84 | 0.668 | 0.167 | -0.49 | 0.0324 | 0.203 | 1.06 | 1.84 | 0.74
7 | CC1=C([C@H](O)CCc2ccccc2)[C@H](CO)n2c(=O)n(-c3ccccc3)c(=O)n2C1 | -0.385 | -0.204 | -0.48 | -1.04 (inactive) | 0.233 | 0.196 | 0.167 | -0.0401 | 0.231 | 0.472 | -0.679 | -0.508 | 0.209 | -0.524 | -0.604 | -0.0685 | -0.169 | -0.0438 | -0.395 | -0.105
8 | CCN(CC)c1ccc(N2CC=CC34O[C@@H]5C=CCCOC(=O)C5[C@H]3C(=O)N(C(C)CO)[C@@H]4C2=O)cc1 (stereo not given in full) | 1.85 | -0.24 | 0.477 | -0.0428 (inactive) | 0.0925 | 0.519 | -0.79 | -0.157 | -0.0888 | 1.42 | 0.274 | -1.19 | -0.331 | -0.521 | -1.08 | -0.0758 | 0.194 | 0.156 | 0.391 | -0.973
9 | COc1ccc(C(=O)Nc2cccc(CN3C(=O)[C@@]4(O[C@@H](CC(=O)N5CCC[C@H]5CO)[C@H]([Si](C)(C)c5ccc(OC)cc5)[C@H]4C)c4ccccc43)c2)cc1 | 1.21 | -0.0379 | -0.183 | 1 (inactive) | 0.43 | 0.744 | 0.527 | 0.839 | 0.496 | 0.182 | 0.843 | -3.13 | 0.801 | 1.26 | 0.78 | -0.0643 | -0.142 | -0.138 | 1.72 | 2.08
10 | C[C@@H]1ON(c2ccc(I)cc2)[C@H](c2cccc(NC(=O)OCC3c4ccccc4-c4ccccc43)c2)[C@H]1C(=O)N1C(=O)OC[C@H]1Cc1ccccc1 | 0.683 | 1.04 | -0.387 | -0.271 (inactive) | 0.252 | 0.529 | 0.325 | 0.951 | 1.05 | 0.529 | 0.531 | -0.31 | 0.678 | 0.224 | -0.435 | -0.142 | -0.0866 | -0.285 | 0.246 | -0.0652
